In PubChem BioAssay (NCI) one finds growth data, which are given here for 15 compounds.

Common to all, as to assay: NCI-60 one-dose screen, 48 h (100 = growth as untreated, 0 = no growth, -100 = all killed)
Assay [1] concerns HCT-15 colon. Conditions: 10 µM.
Assay [2] deals with HT29 colon. The settings on record: 10 µM.
In assay [3] the test system is SNB-75 CNS. Conditions: 10 µM.
Assay [4] concerns SNB-19 CNS. The settings on record: 10 µM.
In assay [5] the test system is U251 CNS. The settings on record: 10 µM.
Assay [6] relates to PC-3 prostate. The settings on record: 10 µM.
Assay [7] relates to SK-MEL-5 melanoma. The settings on record: 10 µM.
The subject of assay [8] is UACC-62 melanoma. The settings on record: 10 µM unless noted.
The subject of assay [9] is LOX IMVI melanoma. The settings on record: 10 µM.
For assay [10], the system named is SK-MEL-28 melanoma. The settings on record: 10 µM.

This is part of a sample that, as a whole, favours compounds with a hit. Of some 83,000 tested, about 20% had one in any assay.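 Step 1: grow cells in 96-well plates. Step 2: add test compound at a single concentration. Step 3: incubate 48 h. Step 4: record percent growth.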 Values without a mark were called inactive. Activity calls are given as the source filed them. Rule for the calls: active = growth percent below 10; inactive = the rest.

As to `CC1(C)N=C(N)N=C(N)N1c1ccc(Cl)cc1`, the growth in [1] is 73.6%; in assay [2], 29.8%; in assay [3] it was 75.8%; in assay [4], 58%; in [5] it was 31.5%; in [6], 33.1%. The growth is 31.7% in assay [7], 41.4% in [8], 24.6% in assay [9] and 90.4% in assay [10].
Turning to `O=C(O)/C=C/C(=O)NCc1ccccc1`, the growth in assay [1] is 97.3%; in assay [2] it was 105%; in assay [3], 81.9%; in assay [4] it was 115%; in [5], 118%; in assay [6] it was 101%. Further, the growth in assay [7] was 101%; in assay [8] it was 118%; in assay [9], 97%; in assay [10], 105%.
Turning to `COc1ccc(C)cc1OC`, the growth is 104% in [1]; 108% in assay [2]; 104% in [3]; 107% in assay [4]; 97.2% in [5]; 105% in assay [6]. In addition, the growth was 99.7% in assay [7], 99.5% in assay [8], 96.1% in assay [9] and 115% in assay [10].
With `CCNc1nc2c(cnn2C)c(=O)[nH]1`, the growth is 122% in assay [1]; 96.2% in assay [2]; 88.6% in assay [3]; 109% in assay [4]; 97.8% in assay [5]; 99% in assay [6]. For the same compound, the growth in [7] is 96.7%; in [8], 107%; in [9], 95%; in [10], 118%.
Turning to `O=C(O)C(c1ccccc1)C(O)c1ccccc1` (stereo not given), the growth was 102% in assay [1]; 96.5% in assay [2]; 96.6% in assay [3]; 103% in assay [4]; 91.9% in assay [5]; 92.6% in assay [6]. For the same compound, the growth in assay [7] is 94%; in [8], 93.6%; in [9] it was 102%; in [10], 103%.
In the case of `O=C1OC(=O)C2C1C1(Cl)C(Cl)=C(Cl)C2(Cl)C2C(=O)OC(=O)C21` (stereo not given), the growth in assay [1] is 103%; in [2] it was 104%; in [3], 89.1%; in assay [4], 106%; in assay [5] it was 101%; in assay [6], 97.9%. In addition, the growth was 103% in assay [7], 102% in assay [8], 98.4% in assay [9] and 107% in [10].
With `CC1(C)/C(=C\CO)C2CCC1C2` (stereo not given), the growth is 105% in assay [1]; 109% in [2]; 93.2% in assay [3]; 106% in [4]; 105% in assay [5]; 95% in [6]. Besides, the growth was 102% in [7], 97.3% in assay [8], 107% in assay [9] and 115% in assay [10].
As to `O=C(N/N=C\c1cc(Br)cc(Br)c1O)N/N=C/c1cc(Br)cc(Br)c1O`, the growth in [1] is 33.6%; in assay [2], 105%; in [3], 49%; in assay [4], 68.2%; in assay [5] it was 46.1%; in assay [6] it was -1.34% (active). In addition, the growth in [7] was 45.3%; in assay [8], 39%; in assay [9], 50.5%; in assay [10] it was 81.9%.
With `CC(=O)/C(Cc1ccccc1)=N/O`, the growth in [1] is 99.7%; in assay [2], 92.9%; in [3], 89.2%; in assay [4], 98.9%; in assay [5] it was 94.9%; in [6], 84.9%. For the same compound, the growth was 106% in assay [7], 98.1% in assay [8], 94.2% in assay [9] and 110% in [10].
For `NNc1ccccc1C(=O)O`, the growth was 99.1% in [1]; 105% in [2]; 89.4% in assay [3]; 113% in assay [4]; 107% in assay [5]; 99.1% in assay [6]. In addition, the growth in [7] is 103%; in [8], 107%; in assay [9] it was 101%; in assay [10], 118%.
As for `O=c1[nH]n(-c2ccccc2)c(=O)cc1Cl`, the growth in [1] is 120%; in assay [2] it was 110%; in assay [3] it was 95.2%; in assay [4], 98.9%; in assay [5] it was 109%; in assay [6], 97.3%. Moreover, the growth was 102% in assay [7], 87.3% in [8], 96% in assay [9] and 117% in assay [10].
Take `N#Cc1ccc(NC(=O)Nc2cccc(C#N)c2)cc1`: the growth in assay [1] is 67.4%; in [2] it was 97.3%; in [3], 97.8%; in assay [4], 103%; in assay [5], 91.8%; in assay [6] it was 57.3%. For the same compound, the growth was 81.8% in [7], 93.7% in [8], 91.6% in [9] and 108% in [10].
Consider `O=C(O)C(O)c1ccccc1` (stereo not given), for which the growth in assay [1] is 113%; in [2], 115%; in [3] it was 94.8%; in [4], 108%; in assay [5], 103%; in assay [6] it was 97.3%. Further, the growth in assay [7] was 101%; in [8], 107%; in assay [9] it was 94.2%; in [10] it was 107%.
On to `C/C(O)=C(\C=N\C(N)=S)C(=O)Nc1ccccc1`, for which the growth in assay [1] was 110%; in assay [2], 101%; in [3], 88.1%; in assay [4] it was 100%; in [5] it was 97.4%; in assay [6] it was 93.5%. Moreover, the growth in assay [7] is 97.6%; in assay [8] it was 96.8%; in [9], 96.7%; in [10], 116%.
Consider `COc1cc(CN)ccc1O`, for which the growth was 111% in assay [1]; 91.8% in [2]; 88.8% in [3]; 94.9% in [4]; 96% in assay [5]; 100% in assay [6]. The growth in [7] is 102%; in assay [8], 90.1%; in assay [9], 89.8%; in assay [10] it was 117%.
